# MEKK3 PB1 HTS = MEKK3-MEK5 PB1 interaction, increase or decrease. hit rate 1.4% among 290,000. AID 1529. bead-based flow cytometry, Alexa488-MEK5 binding to MEKK3; actives lie on both sides; 0 = blocked by unlabeled MEK5, 100 = vehicle. Q99759. binding response (% of control), % at 10 µM;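 active means binding response more than 3 SD above or below the average of its plate-row segment, actives on both sides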;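 further: Alexa488 bead fluorescence after subtracting the streptavidin-only scavenger bead signal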
# MEKK2 mut-MEK5 = signal of MEK5 binding to mutant human MEKK2 PB1 domain; bead flow cytometry, Alexa488-MEK5 binding to MEKK2 mutant; hit rate 0.35% among 290,000; percent response, % at 10 µM; AID 1530; in the data active means percent response above about 24%, passing the limit was not always enough
# UBC13 polyUb = blocks human UBC13 polyubiquitin chain formation; P61088; AID 485273; TR-FRET; inhibition, % at 20 µM; hit rate 0.47% among 330,000; in the data active means inhibition above about 45%, passing the limit was not always enough
# Target sequence (P61088 whole entry, looked up): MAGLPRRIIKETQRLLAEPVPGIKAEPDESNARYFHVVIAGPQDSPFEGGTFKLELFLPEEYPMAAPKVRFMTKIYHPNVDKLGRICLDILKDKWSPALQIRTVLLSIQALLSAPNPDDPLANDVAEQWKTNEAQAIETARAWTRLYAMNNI
# MEKK2wt PB1 HTS = raises or lowers MEK5 binding to wildtype human MEKK2 PB1 domain. Q9Y2U5. bead flow cytometry, Alexa488-MEK5 binding to MEKK2 WT; actives lie on both sides. binding response (% of control), % at 10 µM. hit rate 1.1% among 290,000; in the data active means binding response below about 67% or above about 130%
# MEKK2wt confirm = raises or lowers MEK5 binding to wildtype human MEKK2, retest; shares compounds with MEKK3 PB1 HTS; bead flow cytometry, Alexa488-MEK5 binding to MEKK2 WT; actives lie on both sides; binding response (% of control), % at 10 µM; hit rate 2.4% among 5,900; AID 1892; in the data active means binding response below about 16% or above about 210%; inactive means in between
# MEKK2mut confirm = signal of MEK5 binding to mutant human MEKK2, retest. percent response, % at 10 µM. shares compounds with MEKK3 PB1 HTS. hit rate 2% among 5,900. AID 1893. bead flow cytometry, Alexa488-MEK5 binding to MEKK2 mutant; in the data active means percent response mostly above about 71%, no sharp cut-off; inactive means mostly below about 38%;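 further: higher means compound restores mutant binding toward wildtype level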
# MEKK3 confirm = MEKK3-MEK5 PB1 inhibition, single concentration confirmation | shares compounds with MEKK3 PB1 HTS | bead flow cytometry, Alexa488-MEK5 binding to MEKK3; stronger effect = lower value | binding response (% of control), % at 10 µM | hit rate 1.8% among 5,900;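 active means binding response below 72% of control, or above a set upper limit, though filed actives all read lower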
# Hits are given with their value; . = inactive; / = no result given; [ ] = remark or other dose. Only some compounds are listed: those with a hit (about 2.3% of all), similar ones and a draw of the others.
SMILES,MEKK3 PB1 HTS,MEKK2 mut-MEK5,UBC13 polyUb,MEKK2wt PB1 HTS,MEKK2wt confirm,MEKK2mut confirm,MEKK3 confirm
O=C(Nc1nc(-c2ccccc2)c(C(=O)c2ccccc2)s1)c1ccc(S(=O)(=O)N2CCCC2)cc1,135,.,.,.,.,.,.
CCOC(=O)c1ccc(NC(=O)CN2C(=O)CSC2=O)cc1,.,.,.,.,/,/,/
Cc1ccc2cc(CN(Cc3ccc4c(c3)OCO4)Cc3nnnn3Cc3ccco3)c(=O)[nH]c2c1C,.,.,.,.,/,/,/
O=C(CN1C(=O)NC2(CCCCC2)C1=O)NCc1cccs1,154,.,.,.,.,.,.
Cc1ccc(C)c(NC(=S)N=Nc2c(O)n(C)c3ccc(S(=O)(=O)N4CCOCC4)cc23)c1,62.0[inhibitor],.,.,.,.,.,.
COC(=O)CCC(=O)OC1(C)C(=O)C=C2C=C(C3CC3)N(C(CO)CO)C=C2C1=O (configuration not stated),.,.,.,151,.,.,.
Cc1noc(C)c1CSc1ccccc1C(=O)O,.,.,.,.,/,/,/
c1ccc2c(Nc3ccc(N4CCOCC4)cc3)nc(N3CCOCC3)nc2c1,.,.,.,.,/,/,/
Cc1ccc(CNC(=O)C2CC(=O)N(CCC(C)C)C2)cc1 (configuration not stated),5.0[inhibitor],.,.,8.0[inhibitor],.,.,.
COc1cccc(/C=N/NC(=O)Cn2ccnc2C)c1,142.0,.,.,.,.,.,.
Cc1ccc2cc(CN(Cc3ccco3)C(=O)NC3CCCCC3)c(=O)[nH]c2c1C,64[inhibitor],.,.,.,.,.,.
Cc1cc(NC(=O)COC(=O)C2=NN(c3ccccc3)C(=O)CC2)c([N+](=O)[O-])cc1C,/,/,.,/,/,/,/
Cc1ccc(-c2cc3ccccc3nc2N2CCOCC2)cc1,75[inhibitor],.,.,.,.,.,.
CCCCNC(=S)NNC(=O)c1c(C)nc2ccccn12,.,.,.,.,/,/,/
Cc1ncc([N+](=O)[O-])n1Cc1ccc(F)cc1,70[inhibitor],.,.,.,.,.,.
O=C(Nc1cccc(OC(=O)c2ccco2)c1)c1ccco1,0.0[inhibitor],.,.,-1.0[inhibitor],.,.,.
O=C(O)c1cc(NC(=O)c2cccc(C(=O)Nc3cc(C(=O)O)cc(C(=O)O)c3)c2)cc(C(=O)O)c1,.,.,.,.,/,/,/
CSc1nc(C)c(C(=O)Nc2ccccc2)c(-c2ccco2)c1C#N,27.0[inhibitor],.,.,16.0[inhibitor],.,.,.
CCOc1ccc(C(=O)/C=C/c2cn(CN3CCN(C)CC3)c3ccccc23)cc1,.,41,.,204,.,.,.
CC(C)OCC(O)CN1CCC(Cc2ccccc2)CC1 (configuration not stated),.,.,.,.,/,/,/
CN(C)CCCN(C(=O)c1ccc(S(=O)(=O)N(C)C2CCCCC2)cc1)c1nc2ccc(Br)cc2s1,.,32.0,.,195.0,.,.,.
Cc1[nH]c2ccccc2c1/C=N/NC(=O)c1ccccc1,.,.,.,.,/,/,/
CCOC(=O)c1sc2nc(CSc3ccccc3)nc(NCCN(C)C)c2c1C,.,.,.,176.0,.,.,.
COCc1cc(C)nc(SCC(=O)N2CCC(C)CC2)c1C#N,6.0[inhibitor],.,.,8.0[inhibitor],.,.,.
O=C(Nc1cc(C(F)(F)F)ccc1F)C1CCCC1,.,.,.,.,/,/,/
SMILES,MEKK3 PB1 HTS,MEKK2 mut-MEK5,UBC13 polyUb,MEKK2wt PB1 HTS,MEKK2wt confirm,MEKK2mut confirm,MEKK3 confirm
CCOC(=O)C1NC(=O)CC1c1ccccc1 (configuration not stated),.,.,.,.,/,/,/
O=C(COC(=O)c1ccc(F)c(S(=O)(=O)N2CCOCC2)c1)Nc1ccc2c(c1)OCO2,/,/,.,/,/,/,/
Cc1ccc(S(=O)(=O)/N=C2\C(=O)c3ccccc3C([O-])=C2n2cc[n+](CCC(C)C)c2)cc1,.,.,.,.,/,/,/
O=C(CN1CCN(S(=O)(=O)c2ccccc2)CC1)Nc1ccccc1Cl,.,.,.,.,/,/,/
COc1cccc(/C=N/n2c(-c3cc(C)[nH]n3)n[nH]c2=S)c1O,.,.,.,.,/,/,/
COC(=O)CCC(=O)OC1(C)C(=O)C2=CN(c3ccccc3)C(c3ccc(OC)cc3)=CC2=C(Br)C1=O (configuration not stated),75.0[inhibitor],.,.,-5.0,.,.,.
CC1CC(=O)Nc2ccccc2N1C(=O)CN1CCN(c2ccccc2)CC1 (configuration not stated),.,.,.,-5.0[inhibitor],.,.,.
O=C(NC1CCCCC1)C1CCCN(S(=O)(=O)c2cccc3cccnc23)C1 (configuration not stated),129,.,.,.,.,.,.
COc1ccc(NS(=O)(=O)c2cccc(C(=O)N3CCN(c4ccccc4O)CC3)c2)cc1,/,/,.,/,/,/,/
CCc1cccc2c(N=O)c(O)[nH]c12,136,.,.,.,.,.,.
CCOC(=O)C(NC(=O)CCl)(Nc1sc(C)c(CC)c1C#N)C(F)(F)F (configuration not stated),147,.,.,.,.,.,.
Cc1ccc(NS(=O)(=O)c2cc([N+](=O)[O-])ccc2NNC(=S)Nc2cccc(Cl)c2)c(C)c1,136.0,.,/,.,.,.,.
Cc1ccc(OCC(O)CNS(=O)(=O)c2ccccc2C(=O)O)cc1 (configuration not stated),71[inhibitor],.,.,.,.,.,.
CCOC(=O)/C(C#N)=C/c1cc2cc(C)c(C)cc2nc1Cl,.,.,.,.,/,/,/
Cc1ccc(-n2cc(CNCCCn3ccnc3C)c(-c3ccc(F)cc3)n2)cc1,.,178.0,.,306.0,.,77.0,.
CN(C)CCN1C(=O)c2oc3ccccc3c(=O)c2C1c1cccc(Br)c1 (configuration not stated),.,.,.,.,/,/,/
COC(=O)CCC(=O)OC1(C)C(=O)C=C2C=C(C3CC3)N(Cc3ccc4c(c3)OCO4)C=C2C1=O (configuration not stated),.,.,.,-7.0[inhibitor],.,.,.
COc1ccc(OCC(O)CN(CCO)CC(O)Cn2ccc3ccccc32)cc1 (configuration not stated),.,.,.,.,/,/,/
O=C(OCc1ccccc1)c1cccnc1Cl,.,.,.,.,/,/,/
CCOC(=O)C(=O)NCC(c1cccs1)S(=O)(=O)c1ccc(F)cc1 (configuration not stated),/,/,.,/,/,/,/
CCn1nnnc1-c1ccc(OC)c(S(=O)(=O)NCCc2ccccc2)c1,45[inhibitor],.,.,.,.,.,.
CC(C)(C)c1cc(C(=O)NC2CC2)n(Cc2ccc(F)cc2)n1,131.0,.,.,.,.,.,.
CC(C)(C)c1ccc(SCCc2cccnc2)cc1,.,.,.,.,/,/,/
CCCNCc1cc(OC)c(OCc2ccccc2)cc1Br,.,.,.,.,/,/,/
